Assay [1] can be described thus: Viability qHTS for spleen associated tyrosine kinase inhibitor (SYKi) naive MV4-11 cells (AID 1963823). Further: nearly all actives have a fitted effect of over 40% in size. The method in brief:
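Luminescence from CellTiter-Glo, developed 10 min at room temperature, gave viability of MV4-11 cells never exposed to SYK inhibitor. Cells (500/well) had been incubated with compounds for 72 hr under standard culture conditions.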
Background: In qHTS, concentration-response curves come from the screen itself.

A short description of assay [2]: Viability qHTS for spleen associated tyrosine kinase inhibitor (SYKi) drug resistant MV4-11 cells (AID 1963824). Further: nearly all actives have a fitted effect of over 35% in size. The method in brief:
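CellTiter-Glo luminescence, read 10 min after reagent addition, reports viability after a 72 hr compound exposure. Cells are an MV4-11 line made resistant to SYK inhibition, seeded at 500 per well onto compound-containing plates.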

Assay [3] is described as follows: Quantitative highthroughput screen to assess conditional lethalithy of NOMO1 cells grown in RPMI1640 with untreated serum (RPMI+s) (AID 1963876). Further: nearly all actives have a fitted effect of over 35% in size.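 On Viability: 100% = DMSO wells and 0% = empty wells without cells.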 The method in brief: (§1)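 Each medium arm—HPLM with 10% dialyzed FBS, or RPMI1640 with 5 mM glucose and 10% untreated or dialyzed FBS—was screened against an 11-point, 3-fold compound titration for 48 h at 37 °C, with CellTiter-Glo luminescence as endpoint.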

Assay [4] in a line: Quantitative highthroughput screen to assess conditional lethalithy of NOMO1 cells grown in RPMI1640 with dialyzed fetal bovine serum (RPMI+ds) (AID 1963877). Further: nearly all actives have a fitted effect of over 30% in size.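 On Viability: series mostly up to about 46 µM; 100% = DMSO control wells and 0% = empty wells.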 The method in brief: as §1
The nature of assay [5]: Quantitative highthroughput screen to assess conditional lethalithy of NOMO1 cells grown in Human Plasma-Like Medium with dialyzed fetal bovine serum (HPLM+ds) (AID 1963878). Further: nearly all actives have a fitted effect of over 35% in size.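 On Viability: 100% = DMSO wells and 0% = empty wells on each plate.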 The method in brief: as §1
A short description of assay [6]: Quantitative highthroughput screen to assess conditional lethalithy of P12 Ichikawa cells grown in Human Plasma-Like Medium with dialyzed fetal bovine serum (HPLM+ds) (AID 1963879). Further: nearly all actives have a fitted effect of over 35% in size. On Viability: series mostly up to about 46 µM. The following applies: Potency: viability. Summed up: as §1
Assay [7] in a line: Quantitative highthroughput screen to assess conditional lethalithy of P12 Ichikawa cells grown in RPMI1640 with dialyzed fetal bovine serum (RPMI+ds) (AID 1963880). Further: nearly all actives have a fitted effect of over 35% in size.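 On Viability: 100% = DMSO wells and 0% = empty wells on each plate.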 The following applies: Potency: P12-Ichikawa viability. The method in brief:
as §1

The nature of assay [8]: Quantitative highthroughput screen to assess conditional lethalithy of P12 Ichikawa cells grown in RPMI1640 with untreated serum (RPMI+s) (AID 1963881). Further: nearly all actives have a fitted effect of over 35% in size.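 On Viability: series mostly up to about 46 µM; 100% = DMSO wells and 0% = empty wells without cells.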 The conditions noted are these: Potency: viability. Summed up: as §1
A short description of assay [9]: Quantitative highthroughput screen to assess conditional lethalithy of SEM cells grown in Human Plasma-Like Medium with dialyzed fetal bovine serum (HPLM+ds) (AID 1963882). Further: nearly all actives have a fitted effect of over 35% in size. On Viability: series mostly up to about 46 µM. Summed up:
as §1

Assay [10] in a line: Quantitative highthroughput screen to assess conditional lethalithy of SEM cells grown in RPMI1640 with unreated serum (RPMI+s) (AID 1963883). Further: nearly all actives have a fitted effect of over 35% in size.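 On Viability: 100% = DMSO wells and 0% = empty wells without cells.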 The method in brief:
as §1

Assay [11] in a line: Quantitative highthroughput screen to assess conditional lethalithy of SEM cells grown in RPMI1640 with dialyzed fetal bovine serum (RPMI+ds) (AID 1963884). Further: nearly all actives have a fitted effect of over 35% in size.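 On Viability: series mostly up to about 46 µM; 100% = DMSO control wells and 0% = empty wells without cells.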 Summed up:
as §1

Assay [12] can be described thus: Cellular viability qHTS for adrenocortical cancer (ACC) cell line SW-13 (AID 1963989). Further: nearly all actives have a fitted effect of over 65% in size.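 On activity (max response): cells grown in serum-free medium with ITS supplement; on the % scale 0 is the no-effect control and ±100 the full control effect.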 The following applies: SW-13 ACC cells viability, CellTiter-Glo, 48 h; activity (max response): active compounds read low. Summed up: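 Here, serum-free SW-13 cultures were dosed up to 46 uM. Following 48 h, ATP-dependent luminescence (CellTiter-Glo) reported viable cells, and logistic modeling produced IC50 values.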

The nature of assay [13]: Cellular viability qHTS for adrenocortical cancer (ACC) cell line NCI-H295R (AID 1963990). Further: nearly all actives have a fitted effect of over 60% in size. Summed up: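 Viability of NCI-H295R after 48 h of treatment (final up to 46 uM) measured through cellular ATP luminescence.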

Where “and” joins values, the source holds several entries; their conditions need not be identical. Identical values can stand only once. Results filed as inconclusive are left out. A number with no mark means an inactive call. Calls of active or inactive are those of the source. The call rests on the fitted dose curve; in most records, active means well fitted curve in the direction sought with a large enough effect; inconclusive means small, poorly fitted or top-dose-only effect, or another doubt; inactive means no such curve, though single readings can be large; an effect the other way counts as inactive or inconclusive.
Potency means the concentration at half of the fitted maximal effect.

Regarding `NC1CCC(N[C@@H]2C[C@H]2c2ccccc2)CC1` (some centres not stated), the Potency entry in assay [1], in assay [2], in assay [3], in assay [4], in assay [5] and in assay [6] was “inactive” throughout. In addition, the Potency entry in [7], in assay [8], in assay [9], in [10] and in assay [11] was “inactive” throughout. The activity (max response) in assay [12] is -23.4%.
In the case of `CC1(C)COC(=O)[C@@H]1O[C@@H]1O[C@H](CO)[C@@H](O)[C@H](O)[C@H]1O`, the Potency result in [1] and in assay [2] was “inactive” in each case.
Regarding `COc1cccc([C@@H](C)NCCCc2ccccc2Cl)c1`, the Potency in assay [1] and in assay [2] was 14.8 µM (active) throughout. Besides, the Potency entry in [3], in assay [4], in [5], in assay [6], in assay [7] and in assay [8] was “inactive” in each case. Moreover, the Potency result in assay [9], in assay [10] and in assay [11] was “inactive” in each case.
As for `Cc1cccc(CN2CCN(C(c3ccccc3)c3ccc(Cl)cc3)CC2)c1` (configuration not stated), the Potency was 20.9 µM (active) in assay [1]; 11.9 µM (active) and 26.3 µM (active) in assay [2]. Moreover, the Potency result in assay [3], in assay [4], in [5], in [6], in assay [7] and in assay [8] was “inactive” in each case. In addition, the Potency entry in assay [9], in [10] and in assay [11] was “inactive” in each case.
With `Cc1ncc(-c2ccnc(Nc3ccc(S(C)(=O)=O)cc3)n2)n1C(C)C`, the Potency is 1.3 µM (active) and 1.66 µM (active) in assay [1]; 920 nM (active) and 934 nM (active) in assay [2]; 7.43 µM (active) in assay [3]; 5.9 µM (active) in assay [4]; 7.43 µM (active) in assay [5]; 20.9 µM (active) in assay [6]. Moreover, the Potency in assay [7] is 13.2 µM (active); in [8] it was 13.2 µM (active); in assay [9] it was 3.72 µM (active); in [10], 3.32 µM (active); in assay [11], 5.26 µM (active); in [12] it was 8.91 µM (active). In addition, the Potency in [13] is 7.08 µM (active).
Consider `CC(C)=CCC[C@](C)(O[C@@H]1O[C@H](CO[C@@H]2O[C@@H](CO)[C@H](O)[C@H]2O[C@@H]2OC[C@@H](O)[C@H](O)[C@H]2O)[C@@H](O)[C@H](O)[C@H]1O)[C@H]1CC[C@]2(C)[C@@H]1[C@H](O)CC1[C@@]3(C)CC[C@H](O[C@@H]4O[C@H](CO)[C@@H](O)[C@H](O)[C@H]4O[C@@H]4O[C@H](CO)[C@@H](O)[C@H](O)[C@H]4O)C(C)(C)C3CC[C@]12C` (some centres not stated), for which the viability (% of control) in [1] is 94.1% [at 9.25 µM]. Further, in assay [2], the viability, % of control was 92.9% [at 9.25 µM].
For `CC(=O)/C=C/[C@H]1[C@](C)(O)[C@@H](O)[C@H](OC(C)=O)C2C(C)(C)CCC[C@@]21C` (some centres not stated), the Potency entry in assay [1] and in assay [2] was “inactive” each time.
With `Cn1cc(C[C@@H](N)C(=O)O)c2ccccc21`, the viability (% of control) in assay [1] was 69.9% [at 9.25 µM]. Besides, the viability, % of control in [2] was 75.4% [at 9.25 µM]. Moreover, the Potency result in [3], in assay [4], in assay [5], in assay [6], in assay [7] and in assay [8] was “inactive” in each case. The Potency entry in [9], in [10] and in assay [11] was “inactive” each time. Also, in [12], the activity (max response) was -6.77%.
Regarding `CN(C1CCc2c(c3ccccc3n2CC(=O)O)C1)S(=O)(=O)c1ccc(F)cc1` (configuration not stated), the Potency entry in [1], in assay [2] and in assay [9] was “inactive” throughout. Moreover, the Potency in [3] was 7.43 µM (active); in assay [4] it was 7.43 µM (active); in [5], 5.9 µM (active); in assay [6], 8.33 µM (active); in assay [7], 14.8 µM (active); in assay [8] it was 9.35 µM (active).
With `NC(=O)NO`, the Potency result in [1], in assay [2] and in assay [13] was “inactive” throughout. Besides, the Potency was 4.69 µM (active) in assay [3]; 4.18 µM (active) in assay [4]; 2.96 µM (active) in assay [5]; 9.35 µM (active) in assay [6]; 9.35 µM (active) in assay [7]; 16.6 µM (active) in [8]. Moreover, the Potency in [9] is 3.72 µM (active); in assay [10], 4.18 µM (active); in assay [11], 4.18 µM (active). Besides, in assay [12], the activity (max response) was 10.6% and 4%.
Take `COCCOC(=O)C1=C(C)NC2=C(C(=O)CC(c3ccccc3OC)C2)C1c1cccc(O)c1` (configuration not stated): the Potency in assay [1] was 2.95 µM (active) and 4.11 µM (active); in [2], 2.35 µM (active) and 5.8 µM (active). The Potency entry in [3] and in [4] was “inactive” throughout.
`C[C@H](NC(=O)Cc1cc(F)cc(F)c1)C(=O)N[C@H](C(=O)OC(C)(C)C)c1ccccc1`: the Potency result in [1], in [3], in [4], in assay [5], in assay [6] and in assay [7] was “inactive” throughout. The Potency entry in [8], in assay [9], in assay [10] and in [11] was “inactive” in each case. Also, the Potency in assay [2] was 14.8 µM (active). In addition, the activity (max response) in [12] is 3.52%.
Turning to `O=C(c1ccc(Nc2nccc(-c3cc4ccccc4s3)n2)cc1)N1CCC(N2CCCC2)CC1`, the Potency in [1] is 920 nM (active) and 468 nM (active); in assay [2], 1.64 µM (active) and 731 nM (active); in assay [3], 26.4 µM (active); in [4] it was 26.4 µM (active); in assay [5] it was 13.2 µM (active); in assay [6], 18.7 µM (active). The Potency was 16.6 µM (active) in assay [7]; 23.5 µM (active) in [8]; 7.43 µM (active) in [9]; 9.35 µM (active) in [10]; 9.35 µM (active) in assay [11]; 6.31 µM (active) in assay [12].
In the case of `CC[C@@]1(O)C(=O)OCc2c1cc1n(c2=O)Cc2cc3c(CN(C)C)c(O)ccc3nc2-1`, the Potency is 59.6 nM (active) and 58 nM (active) in assay [1]; 0.0332 µM (active) in [2]; 0.526 µM (active) in [3]; 0.526 µM (active) in [4]; 0.332 µM (active) in assay [5]; 0.105 µM (active) in assay [6]. Further, the Potency in assay [7] was 0.0743 µM (active); in assay [8] it was 0.0743 µM (active); in [9], 0.166 µM (active); in assay [10], 0.0935 µM (active); in assay [11], 0.105 µM (active); in assay [12] it was 0.562 µM (active).

The values above are taken from PubChem BioAssay (NCATS).
